Laboratory results taken from the supplement of paper PMC10646978.
± gives the standard deviation.

Experiments:
Settings in all cases: modulator concentration 10 µM
[1] = system: RAW-Dual (murine macrophage reporter line); assay: NF-kB reporter (SEAP) activity fold change vs agonist alone; higher = enhanced NF-kB activity
Procedure, shortened: (§1)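 RAW-Dual murine macrophage reporter cells were plated at 50 000 per well in 384-well plates, pin-transferred compound to 10 μM final, and pre-incubated for 1 hour at 37 °C before a PRR agonist was added and the cells incubated overnight. NF-κB activity was read from supernatant SEAP with QUANTI-Blue at 620 nm absorbance, and IRF activity from Lucia luciferase with QUANTI-Luc by luminescence. Each signal was expressed as fold change by dividing by the mean agonist-only control on the same plate. Two replicate plates were averaged, with errors obtained by propagation.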

[2] = system: RAW-Dual (murine macrophage reporter line); assay: IRF reporter (Lucia luciferase) activity fold change vs agonist alone; higher = enhanced IRF activity
Procedure, shortened: as §1

[3] = system: RAW-Dual (murine macrophage reporter line); assay: viability score (confluency relative to resting cells, overnight) (fraction); higher = more viable, active = viable (0.7 or more)
Procedure, shortened: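 RAW-Dual macrophages in 384-well plates were exposed overnight to compound at 10 μM final. Confluency was imaged with IncuCyte, and two confluency masks were generated with IncuCyte software over all imaged wells. The viability score is confluency expressed relative to resting cells. Compounds were called viable if both masks exceeded 70% of resting cells.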

[4] = agonist: CpG ODN 1826 0.5 ug/mL

Compound | NF-kB reporter [1, 4] | NF-kB reporter ([1]; agonist: LPS 0.1 ug/mL) | NF-kB reporter ([1]; agonist: MPLA […]) | IRF reporter ([2]; agonist: 3'3'-cGAMP 10 ug/mL) | IRF reporter ([2]; agonist: LPS 0.1 ug/mL) | IRF reporter ([2]; agonist: MPLA […]) | viability score [3]
O=C(C=Cc1ccccc1)NC(NC(=S)Nc1cccc2cccnc12)C(Cl)(Cl)Cl (stereo not given) | 0.507 ± 0.089 | 0.575 ± 0.067 | 0.624 ± 0.048 | 0.452 ± 0.027 | 1.01 ± 0.1 | 1.13 ± 0.25 | 1.01 (active)
CN1C(=O)C(=C2SC(=S)N(C(CCC(=O)O)C(=O)O)C2=O)c2ccccc21 (stereo not given) | 0.793 ± 0.053 | 1.02 ± 0.07 | 0.845 ± 0.064 | 0.942 ± 0.035 | 1.28 ± 0.086 | 1.03 ± 0.093 | 1.01 (active)
CCC(=O)Nc1ccc(NC(=O)c2ccccc2OC)cc1 | 0.932 ± 0.086 | 1.04 ± 0.083 | 0.997 ± 0.064 | 1 ± 0.042 | 1.25 ± 0.087 | 0.969 ± 0.076 | 1.01 (active)
COc1cc2c(cc1OC)C(=O)C(CC1CCN(Cc3ccccc3)CC1)C2 (stereo not given) | 0.586 ± 0.14 | 0.954 ± 0.058 | 1.05 ± 0.066 | 0.797 ± 0.027 | 0.813 ± 0.096 | 0.897 ± 0.11 | 0.99 (active)
O=C(NN=Cc1ccccc1C(F)(F)F)c1ccc(=O)[nH]n1 | 0.764 ± 0.062 | 0.877 ± 0.052 | 1.08 ± 0.098 | 0.964 ± 0.052 | 1.23 ± 0.08 | 1.28 ± 0.12 | 0.999 (active)
CC(/C=C1\SC(=S)N(CC(=O)O)C1=O)=C\c1ccccc1 | 0.7 ± 0.036 | 0.822 ± 0.093 | 1.05 ± 0.094 | 0.977 ± 0.048 | 1.4 ± 0.29 | 1.66 ± 0.52 | 0.962 (active)
CC(=O)ON=C1C(C)=C(C#N)C2C1C2(C)C (stereo not given) | 1.2 ± 0.096 | 1.01 ± 0.26 | 0.874 ± 0.32 | 0.718 ± 0.18 | 0.871 ± 0.25 | 0.857 ± 0.33 | 1.01 (active)
COc1cc(C=Cc2nc3ccccc3nc2O)cc(OC)c1 | 1.06 ± 0.054 | 1.06 ± 0.099 | 1.09 ± 0.074 | 0.565 ± 0.029 | 0.834 ± 0.087 | 1.08 ± 0.29 | 0.872 (active)
CN1CCN(C2=Nc3ccccc3Oc3ccc(Cl)cc32)CC1.O=C(O)CCC(=O)O | 0.411 ± 0.052 | 0.796 ± 0.081 | 1.07 ± 0.1 | 0.548 ± 0.12 | 0.722 ± 0.13 | 0.672 ± 0.15 | 0.92 (active)
CCOc1cc(CC(=O)N[C@@H](CC(C)C)c2ccccc2N2CCCCC2)ccc1C(=O)O | 1.24 ± 0.23 | 1.11 ± 0.23 | 0.956 ± 0.055 | 0.897 ± 0.039 | 1.22 ± 0.32 | 1.26 ± 0.18 | 0.683 (inactive)
CN(C)CCNC(=S)NC(=O)C12CCC3CC(CC(C3)C1)C2 | 0.978 ± 0.1 | 1 ± 0.094 | 0.982 ± 0.062 | 0.994 ± 0.033 | 1.5 ± 0.17 | 1.07 ± 0.068 | 1.01 (active)
O=c1[nH]nc(Br)c(=O)[nH]1 | 1.04 ± 0.082 | 1.1 ± 0.09 | 0.969 ± 0.04 | 0.993 ± 0.11 | 1.03 ± 0.057 | 1.02 ± 0.086 | 0.992 (active)
C=C(Br)Cn1c(COc2ccccc2)nc2ccccc21 | 0.562 ± 0.098 | 1.06 ± 0.12 | 1.05 ± 0.084 | 1.12 ± 0.036 | 1.19 ± 0.28 | 1.19 ± 0.15 | 0.991 (active)
CCOC(=O)C1=C(C)NC(C)=C(C(=O)OCC)C1c1ccccc1/C=C/C(=O)OC(C)(C)C | 1.04 ± 0.15 | 1.14 ± 0.3 | 1.14 ± 0.26 | 0.586 ± 0.032 | 1.39 ± 0.29 | 1.15 ± 0.086 | 0.965 (active)
Cc1noc(C)c1CCC(=O)N1CCCC(c2nnc(C(F)(F)F)o2)C1 (stereo not given) | 0.991 ± 0.12 | 1.06 ± 0.087 | 0.923 ± 0.042 | 0.988 ± 0.082 | 1.12 ± 0.1 | 1.02 ± 0.077 | 1.01 (active)
Cc1ncn(CC(=O)N2CC(Oc3cccc(C(F)(F)F)n3)C2)c(=O)c1C | 0.986 ± 0.059 | 1.09 ± 0.086 | 0.9 ± 0.08 | 0.83 ± 0.12 | 1.21 ± 0.086 | 1.25 ± 0.097 | 1 (active)
NCCCC(=O)O | 1.18 ± 0.28 | 0.974 ± 0.1 | 1.01 ± 0.083 | 0.981 ± 0.04 | 1.3 ± 0.19 | 1.3 ± 0.14 | 0.995 (active)
CSc1nc2cccc(F)c2c(=O)n1C1CC1 | 1.06 ± 0.078 | 1.02 ± 0.093 | 1.18 ± 0.076 | 1.09 ± 0.051 | 1.31 ± 0.25 | 1.52 ± 0.38 | 0.67 (inactive)
COc1ccc(C(=O)Nc2sc3c(c2C(N)=O)CCCC3)cc1OC | 0.866 ± 0.067 | 1.01 ± 0.056 | 1.09 ± 0.029 | 0.694 ± 0.038 | 0.942 ± 0.12 | 1.08 ± 0.14 | 0.998 (active)
CC(=NN1CCN(Cc2cccc3ccccc23)CC1)c1ccc(Cl)cc1 | 0.9 ± 0.086 | 1.06 ± 0.077 | 1.01 ± 0.086 | 1 ± 0.068 | 1.19 ± 0.13 | 0.992 ± 0.12 | 1.01 (active)
O=C(Cn1cnc([N+](=O)[O-])n1)Nc1cc(Oc2cccc(C(F)(F)F)c2)cc([N+](=O)[O-])c1 | 0.529 ± 0.043 | 0.806 ± 0.097 | 0.406 ± 0.043 | 0.902 ± 0.022 | 1.6 ± 0.14 | 1.51 ± 0.21 | 0.995 (active)
Oc1ccc(/C=C/c2cc(O)cc(O)c2)cc1 | 1.06 ± 0.16 | 1.23 ± 0.28 | 1.11 ± 0.084 | 0.695 ± 0.041 | 0.845 ± 0.13 | 0.798 ± 0.12 | 0.982 (active)
COCCNC(=O)C=Cc1ccccc1 | 1.12 ± 0.12 | 0.936 ± 0.085 | 1.05 ± 0.072 | 1.02 ± 0.15 | 0.98 ± 0.055 | 1.03 ± 0.074 | 0.991 (active)
Cc1ccc(Sc2cc(Sc3ccc(C)cc3)c3noc4c3c2C(=O)c2ccccc2-4)cc1 | 0.971 ± 0.078 | 1.03 ± 0.075 | 0.957 ± 0.09 | 0.959 ± 0.052 | 1.28 ± 0.21 | 1.49 ± 0.38 | 1.01 (active)
Cc1ccc(C23CC4CC(CC(CN)(C4)C2)C3)cc1.Cl | 0.827 ± 0.062 | 1.02 ± 0.063 | 1.95 ± 0.14 | 0.741 ± 0.031 | 1.27 ± 0.15 | 1.29 ± 0.13 | 0.46 (inactive)
